Data from PubChem BioAssay (NCI).
About 83,000 compounds went through this panel and 20% of them were active in at least one assay; those are over-represented in the sample as a whole.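 Percent growth is the endpoint: 0 to 100 indicates growth inhibition (40 means 60% inhibition), 0 means no net growth, and negative values indicate cell death.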 The source made the active and inactive calls. Rule for the calls: active = growth percent below 10; inactive = the rest.

What was measured:
Assay in all cases: NCI-60 one-dose screen, 48 h (100 = growth as untreated, 0 = no growth, -100 = all killed)
Conditions in all cases: 10 µM unless noted
RPMI-8226 leukemia = tested on: RPMI-8226 leukemia
OVCAR-8 ovarian = tested on: OVCAR-8 ovarian
OVCAR-5 ovarian = tested on: OVCAR-5 ovarian
OVCAR-4 ovarian = tested on: OVCAR-4 ovarian
SK-OV-3 ovarian = tested on: SK-OV-3 ovarian
IGROV1 ovarian = tested on: IGROV1 ovarian
OVCAR-3 ovarian = tested on: OVCAR-3 ovarian
HS 578T breast = tested on: HS 578T breast
NCI/ADR-RES ovarian = tested on: NCI/ADR-RES ovarian
T-47D breast = tested on: T-47D breast
BT-549 breast = tested on: BT-549 breast
MDA-MB-435 melanoma = tested on: MDA-MB-435 melanoma
SW-620 colon = tested on: SW-620 colon
MCF7 breast = tested on: MCF7 breast
HCT-116 colon = tested on: HCT-116 colon
HCC-2998 colon = tested on: HCC-2998 colon
KM12 colon = tested on: KM12 colon

Measured: growth

CN1CCN(c2ccc(-c3cc4c(Nc5ccc(F)c(Cl)c5)ncnn4c3)cn2)CC1
inactive: OVCAR-8 ovarian 77.1% | OVCAR-5 ovarian 97.8% | OVCAR-4 ovarian 88.4% | SK-OV-3 ovarian 110% | IGROV1 ovarian 89.5% | OVCAR-3 ovarian 98.6% | HS 578T breast 76.9% | NCI/ADR-RES ovarian 83.6% | T-47D breast 96.2% | BT-549 breast 105% | MDA-MB-435 melanoma 96.1% | SW-620 colon 40.4% | MCF7 breast 77.4% | HCC-2998 colon 98.6% | KM12 colon 93.7%
active: RPMI-8226 leukemia 3.77% | HCT-116 colon 1.89%

COc1ccc2cc(C(C)C(=O)Nc3ccc(-c4n[nH]c(=S)n4C4CCCCC4)cc3)ccc2c1 (stereo not drawn)
inactive: RPMI-8226 leukemia 54.3% | OVCAR-8 ovarian 75.6% | OVCAR-5 ovarian 101% | OVCAR-4 ovarian 88.1% | SK-OV-3 ovarian 105% | IGROV1 ovarian 88.9% | OVCAR-3 ovarian 86.4% | HS 578T breast 75.1% | NCI/ADR-RES ovarian 50.7% | T-47D breast 69.7% | BT-549 breast 90.9% | MDA-MB-435 melanoma 62.4% | SW-620 colon 92.2% | MCF7 breast 48.3% | HCT-116 colon 48.6% | HCC-2998 colon 70.5% | KM12 colon 55.9%

O=CN(SSN(C=O)C1CCCCC1)C1CCCCC1
inactive: RPMI-8226 leukemia 120% | OVCAR-8 ovarian 104% | OVCAR-5 ovarian 113% | OVCAR-4 ovarian 101% | SK-OV-3 ovarian 113% | IGROV1 ovarian 100% | OVCAR-3 ovarian 107% | HS 578T breast 112% | NCI/ADR-RES ovarian 116% | T-47D breast 79.2% | BT-549 breast 137% | MDA-MB-435 melanoma 110% | SW-620 colon 92.3% | MCF7 breast 102% | HCT-116 colon 85.9% | HCC-2998 colon 116% | KM12 colon 104%

Cc1ccc(C2CC(c3ccc(Nc4ccnc5cc(Cl)ccc45)cc3)=NN2C=O)cc1 (stereo not drawn)
inactive: RPMI-8226 leukemia 19.8% | OVCAR-8 ovarian 59.8% | OVCAR-5 ovarian 94.8% | OVCAR-4 ovarian 38.7% | SK-OV-3 ovarian 84.8% | IGROV1 ovarian 48.2% | OVCAR-3 ovarian 30.6% | HS 578T breast 61.8% | NCI/ADR-RES ovarian 42.3% | T-47D breast 38.3% | BT-549 breast 56.8% | MDA-MB-435 melanoma 16.3% | SW-620 colon 68% | MCF7 breast 35.2% | HCT-116 colon 57.6% | HCC-2998 colon 53.2% | KM12 colon 50.2%

Fc1cc2c(cc1Cl)N(c1ncnc3ccc(-c4cnc5cnccn45)cc13)CC2
inactive: RPMI-8226 leukemia 95.2% | OVCAR-8 ovarian 91.4% | OVCAR-5 ovarian 74.4% | OVCAR-4 ovarian 94.8% | SK-OV-3 ovarian 94.2% | IGROV1 ovarian 48.2% | OVCAR-3 ovarian 87.4% | HS 578T breast 93.4% | NCI/ADR-RES ovarian 86.8% | T-47D breast 74.9% | BT-549 breast 83.7% | MDA-MB-435 melanoma 101% | SW-620 colon 101% | MCF7 breast 75.8% | HCT-116 colon 83.5% | HCC-2998 colon 90.6% | KM12 colon 98.1%

S=C(c1cccs1)N1CCN(c2cccc(Cl)c2)CC1
inactive: RPMI-8226 leukemia 86.3% | OVCAR-8 ovarian 104% | OVCAR-5 ovarian 97.2% | OVCAR-4 ovarian 101% | SK-OV-3 ovarian 107% | IGROV1 ovarian 89.9% | OVCAR-3 ovarian 106% | HS 578T breast 120% | NCI/ADR-RES ovarian 104% | T-47D breast 82.6% | BT-549 breast 59.3% | MDA-MB-435 melanoma 108% | SW-620 colon 103% | MCF7 breast 96.9% | HCT-116 colon 83.9% | HCC-2998 colon 110% | KM12 colon 102%

CC(=O)Oc1ccccc1C(=O)N=C1[Se]CCCN1C(=O)c1ccccc1OC(C)=O
inactive: RPMI-8226 leukemia 80.8% | OVCAR-8 ovarian 47% | OVCAR-5 ovarian 90.8% | OVCAR-4 ovarian 78.8% | SK-OV-3 ovarian 141% | IGROV1 ovarian 11.7% | HS 578T breast 24.9% | NCI/ADR-RES ovarian 29% | T-47D breast 85.2% | SW-620 colon 88.4% | MCF7 breast 15.7% | HCC-2998 colon 104%
active: OVCAR-3 ovarian 7.64% | MDA-MB-435 melanoma -18.9% | HCT-116 colon -8.29%

COc1cc(C(=O)/C=C/c2ccc(OCCCCCC[P+](c3ccccc3)(c3ccccc3)c3ccccc3)cc2)cc(OC)c1OC
inactive: OVCAR-4 ovarian 10.1% | NCI/ADR-RES ovarian 74.4%
active: RPMI-8226 leukemia 0.339% | OVCAR-8 ovarian -45.5% | OVCAR-5 ovarian -13% | SK-OV-3 ovarian -35.9% | IGROV1 ovarian -60.2% | OVCAR-3 ovarian -48% | HS 578T breast -6.89% | T-47D breast -21.5% | MDA-MB-435 melanoma -58.9% | SW-620 colon -80.4% | MCF7 breast -68.1% | HCT-116 colon -77.3% | HCC-2998 colon -20.3% | KM12 colon -86.8%

COc1ccc([C@H]2c3cc(OC)c(OC)cc3C=C(C=O)C2CO)cc1OC (stereo partly drawn)
inactive: RPMI-8226 leukemia 61.5% | OVCAR-8 ovarian 60.8% | OVCAR-5 ovarian 106% | OVCAR-4 ovarian 63.5% | SK-OV-3 ovarian 73.3% | IGROV1 ovarian 34.1% | HS 578T breast 14.2% | NCI/ADR-RES ovarian 70.8% | T-47D breast 45.2% | SW-620 colon 21.5% | HCT-116 colon 23.8% | HCC-2998 colon 58.4% | KM12 colon 21%
active: OVCAR-3 ovarian -30.6% | MDA-MB-435 melanoma -24%

CNC(=O)c1[nH]cc(-c2ccccc2)c1-c1cc(OC)c2c(c1OC)OCO2
inactive: RPMI-8226 leukemia 105% | OVCAR-8 ovarian 100% | OVCAR-5 ovarian 101% | OVCAR-4 ovarian 106% | SK-OV-3 ovarian 108% | IGROV1 ovarian 103% | OVCAR-3 ovarian 94.9% | HS 578T breast 102% | NCI/ADR-RES ovarian 101% | T-47D breast 88.7% | BT-549 breast 95.6% | MDA-MB-435 melanoma 102% | SW-620 colon 99.9% | HCT-116 colon 99.5% | HCC-2998 colon 102% | KM12 colon 96.9%

COc1ccc(/C=N/Nc2cc(=O)[nH]c3ccc(Cl)cc23)cc1
active: HCT-116 colon 8.92%
inactive: RPMI-8226 leukemia 36.6% | OVCAR-8 ovarian 69.1% | OVCAR-5 ovarian 95.1% | OVCAR-4 ovarian 43.1% | SK-OV-3 ovarian 95.2% | IGROV1 ovarian 75.7% | OVCAR-3 ovarian 11.8% | HS 578T breast 91.7% | NCI/ADR-RES ovarian 78% | T-47D breast 42.4% | BT-549 breast 32.1% | MDA-MB-435 melanoma 43.2% | SW-620 colon 37.9% | MCF7 breast 35.2% | HCC-2998 colon 88.8% | KM12 colon 46.6%

O=C(/C=C/c1sc(Cl)nc1Cl)c1ccc(Br)cc1
inactive: RPMI-8226 leukemia 30.9% | OVCAR-8 ovarian 90% | OVCAR-5 ovarian 95.3% | OVCAR-4 ovarian 108% | SK-OV-3 ovarian 105% | IGROV1 ovarian 68.5% | OVCAR-3 ovarian 40% | HS 578T breast 93.5% | NCI/ADR-RES ovarian 104% | T-47D breast 91.1% | BT-549 breast 97.3% | MDA-MB-435 melanoma 98.4% | SW-620 colon 47.7% | HCT-116 colon 57.4% | HCC-2998 colon 52.1% | KM12 colon 77.2%

CN1C(=O)N(C)C2Nn3c(s/c(=C\c4ccccc4)c3=O)=NC21 (stereo not drawn)
inactive: RPMI-8226 leukemia 101% | OVCAR-8 ovarian 96% | OVCAR-5 ovarian 100% | OVCAR-4 ovarian 101% | SK-OV-3 ovarian 100% | IGROV1 ovarian 100% | OVCAR-3 ovarian 100% | HS 578T breast 96.2% | NCI/ADR-RES ovarian 99.7% | T-47D breast 98.2% | BT-549 breast 97.1% | MDA-MB-435 melanoma 85.9% | SW-620 colon 96.9% | MCF7 breast 87.1% | HCT-116 colon 88.8% | HCC-2998 colon 104% | KM12 colon 97.5%

O=C(CCOCCNC(=O)COc1ccc2c(c1)OCC(c1ccc(F)cc1)C2=O)NCCCC(O)(P(=O)(O)O)P(=O)(O)O (stereo not drawn)
inactive: RPMI-8226 leukemia 108% | OVCAR-8 ovarian 104% | OVCAR-5 ovarian 103% | OVCAR-4 ovarian 99.2% | SK-OV-3 ovarian 108% | IGROV1 ovarian 118% | OVCAR-3 ovarian 104% | HS 578T breast 105% | NCI/ADR-RES ovarian 107% | T-47D breast 101% | BT-549 breast 105% | MDA-MB-435 melanoma 102% | SW-620 colon 101% | HCT-116 colon 101% | HCC-2998 colon 98% | KM12 colon 100%

O=c1[nH]c2c(ccc3cnccc32)c2c1CCC2
active: RPMI-8226 leukemia -31% | OVCAR-5 ovarian -2.64% | SK-OV-3 ovarian 3.27% | IGROV1 ovarian -71% | OVCAR-3 ovarian -27% | HS 578T breast -21.8% | NCI/ADR-RES ovarian 7.35% | T-47D breast -7.41% | BT-549 breast -51.7% | MDA-MB-435 melanoma -60.1% | SW-620 colon -11.9% | MCF7 breast -4.54% | HCT-116 colon 4.41% | HCC-2998 colon -51.8% | KM12 colon -17.9%
inactive: OVCAR-8 ovarian 13.9% | OVCAR-4 ovarian 28.3%

O=C(Oc1cccc2ccccc12)Oc1cccc2ccccc12
inactive: RPMI-8226 leukemia 113% | OVCAR-8 ovarian 107% | OVCAR-5 ovarian 103% | OVCAR-4 ovarian 113% | SK-OV-3 ovarian 102% | IGROV1 ovarian 73.6% | OVCAR-3 ovarian 79.4% | HS 578T breast 106% | NCI/ADR-RES ovarian 103% | T-47D breast 95.1% | MDA-MB-435 melanoma 115% | SW-620 colon 110% | MCF7 breast 107% | HCT-116 colon 107% | HCC-2998 colon 105% | KM12 colon 97.3%
